# The full ranking holds about 33,000 sequences; the median of “E-score (-0.5 to 0.5)” is about -8e-05, and the highest 2% start at about 0.23. What follows is part of a selection rich in the highest values, with near analogues and random picks from the rest.
# Target: T1, Nrg2 (UniProt P38082)
# T1 sequence: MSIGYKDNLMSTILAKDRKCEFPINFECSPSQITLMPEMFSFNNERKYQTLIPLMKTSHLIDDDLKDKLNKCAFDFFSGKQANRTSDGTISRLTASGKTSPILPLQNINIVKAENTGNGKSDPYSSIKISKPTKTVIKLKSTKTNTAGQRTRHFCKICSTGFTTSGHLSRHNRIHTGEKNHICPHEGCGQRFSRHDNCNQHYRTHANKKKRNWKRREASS
# Experiment: PBM E-score (8-mer binding enrichment) (E-score (-0.5 to 0.5)); higher = stronger / more preferred TF binding
# Settings: protein concentration: 100 nM; construct: GST-full length
# Experimental: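 Universal 'all 10-mer' protein binding microarrays (Agilent AMADID 015681) probed with GST-tagged S. cerevisiae TFs (full-length or DBD) made by in vitro transcription/translation (PURExpress), about 100-200 nM. Bound TF was detected with fluorescent anti-GST. Each ungapped 8-mer (which stands for itself and its reverse complement) is scored by the PBM enrichment score (E-score), a modified Wilcoxon-Mann-Whitney statistic from -0.5 to +0.5, computed with the Universal PBM Analysis Suite. Scale: above 0.35 generally sequence-specific binding.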
row,Sequence,PBM E-score
1,ATTATTCG,0.295
2,CAGGCGCA,-0.114
3,AAGATCCC,0.132
4,CACGCGAG,0.225
5,GGCTTCCA,-0.186
6,AACGCAGC,0.253
7,ATCAATTC,0.107
8,AATGGCAG,0.0917
9,GCCTGACC,-0.0177
10,CACCTATA,-0.032
11,TAACCCAA,-0.00379
12,AATTCCCG,-0.0292
13,CGCGCGCA,0.296
14,CGACACAG,-0.0558
15,CTGGTGCC,-0.212
16,GAATAATC,0.185
17,ATTATGCC,0.115
18,TCAGATGA,0.148
19,ACAGTTCG,0.103
20,GAACCCCC,-0.322
21,CCCCTAGA,0.117
22,AATCGAGT,0.0016

row,Sequence,PBM E-score
1,GTGGGCTA,-0.14
2,ACTACAGC,-0.271
3,ATTGTGCA,0.0869
4,ATCGCGAT,0.271
5,GAATTTCC,0.252
6,AGACCCTG,0.431
7,ATGTCCGA,-0.0732
8,CCAGGGAA,0.0205
9,GGGAACCA,-0.231
10,CGAGGGTA,0.0487
11,CGGATAAC,0.05
12,GCGACCAA,0.248
13,ATACAATC,-0.0431
14,CGCAAAGA,0.111
15,TACCATCA,-0.169
16,CCCGATCG,-0.026
17,AGAGGACG,-0.0944
18,ATTCCCAA,0.0933
19,ATTTCTCC,0.0443
20,CTCGATAA,0.041
21,CAGAGTCC,0.0801
22,AATGGCAC,-0.0263

row,Sequence,PBM E-score
1,AAAGGGTC,0.318
2,CCGCGCCG,-0.0754
3,CTAGTACA,0.0576
4,CAGAGACG,0.0459
5,ACAACCAC,-0.0501
6,AGGCCGGG,-0.266
7,GGAACAAC,0.133
8,ATATAGTG,0.241
9,GATTAGAC,0.0407
10,CGGGACCA,-0.173
11,AACCGCGT,0.0966
12,CACTGAGC,-0.0828
13,TACCGCGA,0.0041
14,AAAATCTT,-0.0461
15,GCAATAAC,0.0808
16,GAGTCAGC,-0.151
17,AAACGGAT,0.205
18,CTATATAC,0.238
19,AAGTAATA,-0.00088
20,ATAAAAAT,0.122
21,AGGTCGGG,-0.142
22,GACCTCGA,0.126

row,Sequence,PBM E-score
1,ATTGAGAA,0.232
2,GATACATA,0.246
3,AGATACTA,0.0761
4,GCGAAACA,0.0688
5,CGCGGGGC,0.0564
6,AAATCCAG,0.196
7,ATACTGTC,0.256
8,GCCACGGA,-0.0858
9,CTGGACCA,-0.0552
10,ATATATGA,0.0746
11,CATATTAA,0.129
12,CCGAATTA,-0.00177
13,AAGTGATT,0.0989
14,AACTGCAC,0.0736
15,CTTCGTCC,-0.114
16,CGGACCTC,-0.0835
17,GATGCTCA,-0.12
18,AACAAATA,0.247
19,GAATAACA,0.265
20,GCGCACAA,0.195
21,AATGAACC,0.00986
22,CGGGTCCA,0.0193

row,Sequence,PBM E-score
1,AGCTAGCC,-0.0348
2,CCCTGCAA,0.162
3,CGCGCGTC,0.262
4,CAGATATC,0.133
5,GGCGCTAA,-0.0159
6,GGTCTTAA,-0.301
7,AAAATGGG,-0.0403
8,TAGAGATA,0.0396
9,AGTGGTCA,-0.145
10,TAATTCCA,0.0521
11,ATTAATGC,0.0582
12,GAATTCCA,0.188
13,CATTCGAA,0.0948
14,ATTAATGA,0.235
15,ATGAGACA,0.0867
16,CACCGCAA,0.233
17,ATATACTA,0.307
18,AAGGGTCG,0.132
19,AGTCGACT,0.243
20,CTTAGGAA,-0.0218
21,GGTGCAAC,-0.13
22,ATTGATTC,0.244

# Source: the supplement of paper PMC3334620
